Screening data from PubChem BioAssay.
COUP-TFII inh – NR2F2 (human) inhibition, primary screen. P24468. HEK293T NGFI-A luciferase reporter, luminescence. inhibition, % at 8.6 µM. 370,000 tested, 0.7% active;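 active = inhibition above a per-plate cutoff, mean inhibition of test wells between control levels plus 3 SD, cut at about 38% in these data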;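 also: cells cotransfected with COUP-TFII expression vector driving the NGFI-A reporter; 0% = median of COUP-TF2 test wells and 100% = reporter-only cells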
Target sequence (P24468 whole entry, looked up): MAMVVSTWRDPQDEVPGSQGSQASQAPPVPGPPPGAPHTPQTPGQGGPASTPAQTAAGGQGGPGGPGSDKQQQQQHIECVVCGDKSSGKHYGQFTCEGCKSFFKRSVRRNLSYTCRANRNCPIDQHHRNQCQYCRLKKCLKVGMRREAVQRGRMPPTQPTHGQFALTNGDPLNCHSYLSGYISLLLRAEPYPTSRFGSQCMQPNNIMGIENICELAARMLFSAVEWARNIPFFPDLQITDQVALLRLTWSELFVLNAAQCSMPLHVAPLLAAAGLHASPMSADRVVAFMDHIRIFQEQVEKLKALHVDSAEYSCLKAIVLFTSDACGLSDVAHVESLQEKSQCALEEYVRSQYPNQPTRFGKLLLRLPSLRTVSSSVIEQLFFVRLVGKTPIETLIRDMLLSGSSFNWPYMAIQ
FXN GAA850 act – activators of GAA850 frataxin (FXN) promoter | HEK293 lucGAA850 FXN promoter luciferase reporter, 24 h; percent of 10 µM SAHA response | activation, % at 6 µM | 360,000 tested, 0.56% active | AID 540364;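 active = activation above the average of all compounds screened plus 3 SD, cutoff fixed separately per campaign, cut at about 7.5% in these data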;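 also: 0% = DMSO wells and 100% = 10 µM SAHA wells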
GalR3 antagonist – antagonists of human GalR3 | inhibition, % at 3 µM | 360,000 tested, 0.44% active | HEK293 GalR3-CNG cAMP membrane potential fluorescence; galR3 body fused to GalR1 C-terminus;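 active = inhibition above the screen-wide average plus 3 SD, cut at about 13% in these data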;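 also: forskolin and galanin both at EC90 stimulate the cells; cAMP rise reported by CNG channel membrane potential dye signal; 0% = forskolin plus galanin with DMSO and 100% = forskolin alone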
H9c2 protect – modulators protecting cardiomyocytes from myocardial damage; H9c2 cardiomyocytes, H2O2 injury protection, ATPLite, 2 h; protection from H2O2 cell death, % at 20 µM; 360,000 tested, 0.63% active;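 active = compounds giving at least 50% protection of heart cells from peroxide-induced death in the single-dose screen, raw or plate-pattern-corrected value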;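 also: 0% = DMSO wells with peroxide and 100% = DMSO wells without peroxide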
Gli-Sufu antag – antagonists of Gli-Sufu signaling; inhibition, % at 5 µM; 340,000 tested, 0.74% active; Sufu-KO-LIGHT fibroblasts, Gli luciferase reporter luminescence; AID 588413;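 active = inhibition above about 55%, limit read from the data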;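 also: 0% = DMSO-treated cells and 100% = wells with medium but no cells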
SMARCA2 activ – SMARCA2 function activation, primary screen. 370,000 tested, 1% active. activation, % at 9.1 µM. AID 652017. MG213 cells, MMTV-luciferase reporter, dexamethasone, overnight; in the data active = activation above about 7.8%;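 also: 0% = vehicle wells and 100% = reference activator wells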
GalR3 conf – confirmation of human galanin receptor 3 antagonists | HEK293 GalR3 CNG cAMP biosensor, membrane potential fluorescence; galR3 fused to GalR1 carboxy tail; challenged with forskolin and galanin at EC90 | inhibition, % at 3 µM | shares compounds with GalR3 antagonist | 1,600 tested, 59% active | AID 652245;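 active = inhibition above the primary screen's cutoff, the mean inhibition of all screened compounds plus 3 SD, cut at about 13% in these data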;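 also: 0% = forskolin plus galanin and 100% = forskolin alone with DMSO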
HEK-CNG parental – acts as nonspecific agonist in parental HEK-CNG cells. 1,600 tested, 10% active. shares compounds with GalR3 antagonist. HEK293-CNG parental cells, cAMP membrane potential fluorescence; normalised: DMSO wells 0%, forskolin wells 100%. activation, % at 3 µM; in the data active = activation above about 1.3%
Gal4-VP16 ctr – VP16 inhibition counter-screen for COUP-TFII. shares compounds with COUP-TFII inh. HEK293 Gal4-VP16 luciferase reporter, luminescence. inhibition, % at 8.5 µM. 2,500 tested, 25% active; in the data active = inhibition above about 13%
NR2F2 inh conf – COUP-TFII (NR2F2) inhibition, confirmation assay; shares compounds with COUP-TFII inh; HEK293 NGFI-A luciferase reporter, luminescence; inhibition, % at 8.5 µM; 2,500 tested, 45% active;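 active = mean inhibition over three repeats above a set limit taken from the earlier primary screen, cut at about 38% in these data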;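 also: 100% = cells given the luciferase reporter alone without the COUP-TF2 vector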
The depositor's hits bear a star; x = no result given. Sampled rows, rich in hits. Any-hit rate of the full collection: about 3.4%.

SMILES	COUP-TFII inh	FXN GAA850 act	GalR3 antagonist	H9c2 protect	Gli-Sufu antag	SMARCA2 activ	GalR3 conf	HEK-CNG parental	Gal4-VP16 ctr	NR2F2 inh conf
O=C(Nc1cccc(Cl)c1)c1nc[nH]c1C(=O)NCCN(CCNC(=O)c1[nH]cnc1C(=O)Nc1cccc(Cl)c1)CCNC(=O)c1[nH]cnc1C(=O)Nc1cccc(Cl)c1	13	0	0	28	2	3	x	x	x	x
CCCCCCCC[n+]1cccc2c3ccccc3ccc21	80*	-10	65*	-26	90*	-11	54*	3.1*	14*	77*
COc1ccc(CNC(=O)c2cccc3c(-c4cccnc4)coc23)cc1OC	82*	-6	89*	-10	x	-7	106*	0	4	75*
NC(=O)c1ccc(N2CCN(S(=O)(=O)c3ccccc3)CC2)c([N+](=O)[O-])c1	54*	-3	32*	-14	56*	-6	116*	-1	2	43*
C/C(=N\NC(=O)CCCNc1ccccc1)c1ccncc1	-2	3	-5	-1	-6	1	x	x	x	x
COc1ccccc1NS(=O)(=O)c1cc(C(=O)NC2CCN(Cc3ccccc3)CC2)ccc1C	68*	x	90*	x	26	-5	103*	1	6	45*
Cc1nc2ccccc2n1Cc1ccc(Cl)cc1	61*	-3	87*	-38	42	-5	109*	0	1	39*
Clc1ccc(OCCN2CCN(c3ncnc4sccc34)CC2)cc1	70*	-8	93*	-20	81*	-8	107*	0	1	64*
O=C(Nc1ccncc1)c1ccc(Cl)c(S(=O)(=O)N2CCc3ccccc32)c1	73*	-2	40*	-15	1	-4	61*	0	2	60*
COc1cc(/C=N/NC(=O)c2c(-c3c(Cl)cccc3Cl)noc2C)ccc1OCC(N)=O	4	1	-1	23	3	3	x	x	x	x
CC(C)(C)OC(=O)NCCCCCc1cn([C@@H](CO)C(=O)NCCCCCCCCCCC(=O)N2CCN(C(=O)OC(C)(C)C)CC2)nn1	69*	-5	88*	-17	60*	-2	102*	0	-6	79*
O=C(NCCCO)C(=O)Nc1cc2c3c(c1)CCC(=O)N3CCC2	-9	0	-7	6	2	1	x	x	x	x
O=C(CN1CCC(c2nc3ccccc3s2)CC1)NCc1cccs1	53*	-1	78*	-15	-3	-5	76*	1.8*	-5	31
O=C(Cc1ccc(S(=O)(=O)N2CCOCC2)s1)Nc1cc(Cl)ccc1Cl	-14	-1	-7	8	13	6	x	x	x	x
O=[N+]([O-])c1ccc(N=Nc2c(Cl)cc(O)cc2Cl)cc1	64*	-7	35*	-21	24	-7	31*	3.9*	-73	49*
Cc1cccc(C)c1NC(=O)C1CCN(c2ncccn2)CC1	2	x	x	x	x	-3	x	x	x	x
c1ccc(-c2c[nH]c3ccc(OCCN4CCOCC4)c(-c4ccccc4)c23)cc1	-4	x	x	x	x	-4	x	x	x	x
OCCC1CN(Cc2cnc(-c3ccc(Cl)cc3)nc2)CCN1C1CCCCC1 (centres undefined)	37*	0	83*	4	7	-5	13*	0	-26	0
